From PubChem BioAssay (EPA / NIEHS)
Inconclusive results are not listed. Active and inactive are the calls of the source. The calls were made as follows, unless noted: active = hit-call score of the fitted dose curve at least 0.9, where 1 is the maximum; inconclusive = response in the unintended direction; inactive = score below 0.9.

Key:
[1] = TOX21_p53_BLA_p2_viability: Viability Assessment in the Tox21 HCT-116 p53 Agonism Beta-lactamase Assay, Phase 2 (AID 2283591);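 also: compound exposure lasted 16 h at 37 °C; actives lower the ATP signal meaning cytotoxicity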
In short: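 HCT116 p53-bla cells, 4000/well, dosed after 5 h plating (217-fold dilution of DMSO stocks) and incubated 16 h at 37C. Viability taken as cellular ATP by CellTiter-Glo luminescence after 30 min RT; signal loss marks cytotoxicity.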

[2] = target: Cellular tumor antigen p53 (Homo sapiens) (UniProt P04637); test: TOX21_p53_BLA_p2_ratio: Tox21 HCT-116 p53 Agonism Beta-lactamase Assay, Ratio, Phase 2 (AID 2283592)
In short: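 Ratio endpoint: beta-lactamase cleavage of CCF4-AM, blue (460 nm) over green (530 nm). HCT116 reporter line; 16 h treatment, 37C; substrate 2 h RT.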

[3] = TOX21_p53_BLA_p3_viability: Viability Assessment in the Tox21 HCT-116 p53 Agonism Beta-lactamase Assay, Phase 3 (AID 2283593);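 also: cells exposed to compound for 16 h before reading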
In short: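 HCT116 cells, 4000/well, dosed 5 h after plating by pin transfer (217-fold dilution from DMSO stock) and incubated 16 h at 37C, 5% CO2. Viability read as ATP luminescence with CellTiter-Glo after 30 min at room temperature.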

[4] = target: Cellular tumor antigen p53 (Homo sapiens) (UniProt P04637); test: TOX21_p53_BLA_p3_ratio: Tox21 HCT-116 p53 Agonism Beta-lactamase Assay, Ratio, Phase 3 (AID 2283596)
In short: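 Cells were seeded at 4000/well, rested 5 h at 37C, then dosed with DMSO compound solutions (217-fold dilution) for 16 h. CCF4-AM substrate was loaded for 2 h at room temperature, and the 460/530 nm emission ratio was fitted for gain of signal versus DMSO.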

[5] = target: Cellular tumor antigen p53 (Homo sapiens) (UniProt P04637); test: TOX21_p53_BLA_p5_ratio: Tox21 HCT-116 p53 Agonism Beta-lactamase Assay, Ratio, Phase 5 (AID 2283599)
In short: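 HCT-116 p53-bla cells (4000/well) plated 5 h, dosed with compound (217-fold DMSO dilution) for 16 h at 37 C; CCF4-AM substrate 2 h at room temperature. Activity is the 460/530 nm emission ratio (405 nm excitation), fitted in gain-of-signal direction versus DMSO.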

[6] = TOX21_p53_BLA_p5_viability: Viability Assessment in the Tox21 HCT-116 p53 Agonism Beta-lactamase Assay, Phase 5 (AID 2283600)
In short: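 Luciferase-coupled ATP quantitation of cells treated for 16 h (37C, 5% CO2) with test chemicals delivered in DMSO via a 217-fold dilution; 4000 cells/well; reagent incubated 30 min at room temperature before luminescence reading.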

[7] = TOX21_p53_BLA_p4_viability: Viability Assessment in the Tox21 HCT-116 p53 Agonism Beta-lactamase Assay, Phase 4 (AID 2283597);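 also: hits lower the luminescence signal meaning cytotoxicity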
In short: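 Cytotoxicity was inferred from loss of CellTiter-Glo luminescence. HCT116 cells had been dosed with compounds after 5 h plating, incubated 16 h at 37C and 5% CO2, and exposed to the CCF4-AM substrate for 2 h.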

[8] = target: Cellular tumor antigen p53 (Homo sapiens) (UniProt P04637); test: TOX21_p53_BLA_p4_ratio: Tox21 HCT-116 p53 Agonism Beta-lactamase Assay, Ratio, Phase 4 (AID 2283601)
In short: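 HCT-116 p53 beta-lactamase reporter cells (4000/well) preincubated 5 h, then compound (217-fold dilution of DMSO stock) for 16 h at 37C. CCF4-AM substrate added 2 h at room temperature; 460/530 nm emission ratio fitted upward versus DMSO.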

[9] = tested on: Brachyury (BRA) Protein Expression, Deisenroth Lab, TBXT (gene 6862); test: CCTE_Deisenroth_DEVTOX-GLR_legacy_Bra: (Legacy) CCTE's DevTox GLR-Endo Assay Evaluation of Brachyury (BRA) Protein Expression, Deisenroth Lab (AID 2284329; active = hit-call score of the fitted dose curve at least 0.9, where 1 is the maximum; inactive = score below 0.9)
In short: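 Readout: percent Bra+ cells by high-content fluorescence imaging, Bra+ meaning mean intensity 5x BMAD over pluripotent control median. RUES2-GLR cells dosed twice over 48 h differentiation; DMSO-control median subtracted before concentration-response fitting.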

[10] = CCTE_Deisenroth_DEVTOX-GLR_legacy_CellCount: (Legacy) Viability Assessment in CCTE's DevTox GLR-Endo Assay, Deisenroth Lab (AID 2284331; active = hit-call score of the fitted dose curve at least 0.9, where 1 is the maximum; inactive = score below 0.9); details: actives raise or lower the signal
In short: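 Viability is taken from imaged nuclei counts in fixed RUES2-GLR cultures after 48 h of differentiation under two 24 h-spaced chemical exposures, 10 concentrations from 1 nM to 200 uM, gain or loss versus DMSO baseline.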

[11] = tested on: SRY-box transcription factor 17 (SOX17) Protein Expression, Deisenroth Lab, SOX17 (gene 64321); test: CCTE_Deisenroth_DEVTOX-GLR_legacy_Sox17: (Legacy) CCTE's DevTox GLR-Endo Assay Evaluation of SRY-box transcription factor 17 (SOX17) Protein Expression, Deisenroth Lab (AID 2284341; active = hit-call score of the fitted dose curve at least 0.9, where 1 is the maximum; inactive = score below 0.9); details: actives raise or lower the signal
In short: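 Endoderm-differentiation readout in RUES2-GLR human pluripotent cells at 48 h, concentrations spanning 1 nM - 200 uM. Sox17-positive cells divided by total cell count; gain or loss relative to DMSO solvent control, n=4 experimental replicates.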

[12] = tested on: SRY-box transcription factor 2 (SOX2) Protein Expression, Deisenroth Lab, SOX2 (gene 6657); test: CCTE_Deisenroth_DEVTOX-GLR_legacy_Sox2: (Legacy) CCTE's DevTox GLR-Endo Assay Evaluation of SRY-box transcription factor 2 (SOX2) Protein Expression, Deisenroth Lab (AID 2284346; active = hit-call score of the fitted dose curve at least 0.9, where 1 is the maximum; inactive = score below 0.9)
In short: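 Read-out: fraction of Sox2+ cells by high-content fluorescence imaging of fixed RUES2-GLR cells after 48 h differentiation with two 24 h-spaced exposures. Positivity cutoff 5x BMAD above endoderm control median; 0.2% DMSO median subtracted.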

[13] = tested on: SRY-box transcription factor 2 (SOX2) Protein Expression, Deisenroth Lab, SOX2 (gene 6657); test: CCTE_Deisenroth_DEVTOX-GLR_Endo_SOX2: CCTE's DevTox GLR-Endo Assay Evaluation of SRY-box transcription factor 2 (SOX2) Protein Expression, Deisenroth Lab (AID 2284412)
In short: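 Endpoint is percent SOX2-positive cells (SOX2+ count/total cells) minus 0.2% DMSO control, from high-content imaging of fixed, nuclear-stained RUES2-GLR cells. Dosing twice at 24 h intervals over 48 h differentiation, 1 nM–200 uM in 10 points.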

[14] = tested on: SRY-box transcription factor 17 (SOX17) Protein Expression, Deisenroth Lab, SOX17 (gene 64321); test: CCTE_Deisenroth_DEVTOX-GLR_Endo_SOX17: CCTE's DevTox GLR-Endo Assay Evaluation of SRY-box transcription factor 17 (SOX17) Protein Expression, Deisenroth Lab (AID 2284413; active = hit-call score of the fitted dose curve at least 0.9, where 1 is the maximum; inactive = score below 0.9)
In short: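 Human RUES2-GLR cells carrying an inducible fluorescent reporter are differentiated in defined media for 48 h and dosed twice, 24 h apart. After fixation and nuclear staining, imaging yields SOX17+ cell percentage relative to 0.2% DMSO-treated differentiated cells.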

[15] = CCTE_Deisenroth_DEVTOX-GLR_Endo_CellCount: Viability Assessment in CCTE's DevTox GLR-Endo Assay, Deisenroth Lab (AID 2284420; active = hit-call score of the fitted dose curve at least 0.9, where 1 is the maximum; inactive = score below 0.9)
In short: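 RUES2-GLR human pluripotent cells seeded 24 h, then differentiated 48 h with two chemical exposures at 24 h intervals (10-point, 1 nM - 200 uM). Fixed, nuclear-stained, imaged; nuclei counts give % change in cell count versus 0.2% DMSO.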

[16] = tested on: SRY-box transcription factor 17 (SOX17) Protein Expression, Deisenroth Lab, SOX17 (gene 64321); test: CCTE_Deisenroth_DEVTOX-GLR_Pluri_SOX17: CCTE's DevTox GLR-Pluri Assay Evaluation of SRY-box transcription factor 17 (SOX17) Protein Expression, Deisenroth Lab (AID 2284427)
In short: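 RUES2-GLR human pluripotent cells were seeded 24 h, then differentiated 48 h in defined media with two chemical exposures 24 h apart (10-point series, 1 nM - 200 uM). Fixed, nuclear-stained cells were imaged; %SOX17+ cells minus 0.2% DMSO control reported.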

[17] = tested on: Brachyury (BRA) Protein Expression, Deisenroth Lab, TBXT (gene 6862); test: CCTE_Deisenroth_DEVTOX-GLR_Pluri_BRA: CCTE's DevTox GLR-Pluri Assay Evaluation of Brachyury (BRA) Protein Expression, Deisenroth Lab (AID 2284429)
In short: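 RUES2-GLR reporter line; 48 h mesoderm differentiation; two exposures, 24 h apart; 1 nM - 200 uM, 10 points; nuclear stain, high-content imaging, 5 fields/well; endpoint = %BRA+ cells of total count minus 0.2% DMSO; n=4.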

[18] = CCTE_Deisenroth_DEVTOX-GLR_Pluri_CellCount: Viability Assessment in CCTE's DevTox GLR-Pluri Assay Evaluation of Total Cell Counts, Deisenroth Lab (AID 2284430; active = hit-call score of the fitted dose curve at least 0.9, where 1 is the maximum; inactive = score below 0.9)
In short: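 Cytotoxicity readout: fluorescent nuclei counts by high-content imaging, expressed as percent change relative to 0.2% DMSO. Human RUES2-GLR pluripotent line differentiated 48 h, dosed twice at 24-h intervals across 1 nM - 200 uM (10 points).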

Chain of Cellular tumor antigen p53 (Homo sapiens) (P04637 whole entry, looked up): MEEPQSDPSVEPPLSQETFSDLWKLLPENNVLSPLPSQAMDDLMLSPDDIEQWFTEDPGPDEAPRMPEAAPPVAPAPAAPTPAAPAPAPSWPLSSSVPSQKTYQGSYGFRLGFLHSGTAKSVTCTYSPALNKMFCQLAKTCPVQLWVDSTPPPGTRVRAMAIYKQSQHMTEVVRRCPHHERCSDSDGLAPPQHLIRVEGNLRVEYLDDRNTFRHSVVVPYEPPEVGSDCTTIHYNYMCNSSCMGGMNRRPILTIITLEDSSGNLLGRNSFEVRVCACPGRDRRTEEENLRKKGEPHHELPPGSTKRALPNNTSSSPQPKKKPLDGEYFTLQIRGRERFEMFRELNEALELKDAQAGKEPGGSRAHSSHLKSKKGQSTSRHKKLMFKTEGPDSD

Clc1ccc2cc3ccccc3cc2c1
outcome [1]: inactive | outcome [2]: inactive | outcome [3]: inactive | outcome [4]: inactive | outcome [5]: inactive | outcome [6]: inactive

CNC(=O)c1cc(Oc2ccc(NC(=O)Nc3ccc(Cl)c(C(F)(F)F)c3)cc2)ccn1
outcome [1]: inactive | AC50 [2]: 7.13 µM (active) | outcome [3]: inactive | AC50 [4]: 5.52 µM (active) | outcome [7]: inactive | outcome [6]: inactive | outcome [8]: inactive | AC50 [9]: 0.815 µM (active) | AC50 [10]: 1.11 µM (active) | AC50 [11]: 0.609 µM (active) | AC50 [12]: 1.5 µM (active) | AC50 [13]: 1.45 µM (active) | AC50 [14]: 0.604 µM (active) | AC50 [15]: 1.08 µM (active) | AC50 [16]: 20.9 µM (active) | AC50 [17]: 1.3 µM (active) | AC50 [18]: 184 µM (active)

CN1C[C@H](C(=O)N[C@]2(C)O[C@@]3(O)[C@@H]4CCCN4C(=O)[C@H](Cc4ccccc4)N3C2=O)C[C@@H]2c3cccc4[nH]cc(c34)C[C@H]21
outcome [1]: inactive | outcome [2]: inactive | outcome [3]: inactive | outcome [4]: inactive | outcome [7]: inactive | outcome [8]: inactive

CCCn1cnc2c1c(=O)n(CCCCC(C)=O)c(=O)n2C
outcome [1]: inactive | outcome [2]: inactive | outcome [3]: inactive | outcome [4]: inactive | outcome [5]: inactive | outcome [6]: inactive

O=C1CCC(c2ccccc2)(C2CCN(Cc3ccccc3)CC2)C(=O)N1 (stereo unspecified)
outcome [1]: inactive | outcome [2]: inactive | outcome [3]: inactive | outcome [4]: inactive | outcome [7]: inactive | outcome [8]: inactive

CCCCCCCCSCC
outcome [1]: inactive | outcome [2]: inactive | outcome [3]: inactive | outcome [4]: inactive | outcome [5]: inactive | outcome [6]: inactive | outcome [8]: inactive

CCOc1nc2cccc(C(=O)O)c2n1Cc1ccc(-c2ccccc2-c2nn[nH]n2)cc1
AC50 [1]: 21.9 µM (active) | AC50 [2]: 28.7 µM (active) | AC50 [3]: 35.8 µM (active) | AC50 [4]: 43.3 µM (active) | AC50 [5]: 44.3 µM (active) | AC50 [6]: 38.2 µM (active) | outcome [8]: inactive

Nc1nccs1
outcome [1]: inactive | outcome [2]: inactive | outcome [3]: inactive | outcome [4]: inactive | outcome [5]: inactive | outcome [6]: inactive | outcome [8]: inactive

C=CC(=O)OCCOc1ccccc1
outcome [1]: inactive | outcome [2]: inactive | outcome [3]: inactive | outcome [4]: inactive | outcome [5]: inactive | outcome [6]: inactive | outcome [8]: inactive

NC(=O)c1ccc([N+](=O)[O-])cc1
outcome [1]: inactive | outcome [2]: inactive | outcome [3]: inactive | outcome [4]: inactive | outcome [5]: inactive | outcome [6]: inactive

C=CC(C)(O)CC/C=C(\C)CCC=C(C)C (stereo unspecified)
outcome [1]: inactive | outcome [2]: inactive | outcome [3]: inactive | outcome [4]: inactive | outcome [5]: inactive | outcome [6]: inactive | outcome [8]: inactive

CN1C(C(=O)Nc2ccccn2)=C(O)c2ccccc2S1(=O)=O
outcome [1]: inactive | outcome [2]: inactive | outcome [3]: inactive | outcome [4]: inactive | outcome [5]: inactive | outcome [6]: inactive | outcome [8]: inactive

CC(C)C[C@@H](NC(=O)[C@@H](O)[C@H](N)Cc1ccccc1)C(=O)O
outcome [1]: inactive | outcome [2]: inactive | outcome [3]: inactive | outcome [4]: inactive | outcome [5]: inactive | outcome [6]: inactive | outcome [8]: inactive
